# Screening results as filed in PubChem.
# KCNQ2 enhance = potentiators of rat KCNQ2 potassium channel. AID 2239, 2010. 0.54% of 310,000 active. B-score at 10 µM. CHO-K1 KCNQ2, FluxOR thallium flux fluorescence; stronger effect = higher value. Potassium voltage-gated channel subfamily KQT member 2 (Rattus norvegicus), O88943;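 active = fluorescence ratio B-score at least 3 SD of library B-scores, with initial fluorescence B-score within 3 of them, cut at about 5.3 in these data; same plate scores as AID 2156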;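 note: B-score of peak minus minimum over baseline fluorescence ratio after K+ and Tl+ stimulus; positive B-score means potentiation of KCNQ2 with more thallium influx and brighter signal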
# Target sequence (O88943 whole entry, looked up): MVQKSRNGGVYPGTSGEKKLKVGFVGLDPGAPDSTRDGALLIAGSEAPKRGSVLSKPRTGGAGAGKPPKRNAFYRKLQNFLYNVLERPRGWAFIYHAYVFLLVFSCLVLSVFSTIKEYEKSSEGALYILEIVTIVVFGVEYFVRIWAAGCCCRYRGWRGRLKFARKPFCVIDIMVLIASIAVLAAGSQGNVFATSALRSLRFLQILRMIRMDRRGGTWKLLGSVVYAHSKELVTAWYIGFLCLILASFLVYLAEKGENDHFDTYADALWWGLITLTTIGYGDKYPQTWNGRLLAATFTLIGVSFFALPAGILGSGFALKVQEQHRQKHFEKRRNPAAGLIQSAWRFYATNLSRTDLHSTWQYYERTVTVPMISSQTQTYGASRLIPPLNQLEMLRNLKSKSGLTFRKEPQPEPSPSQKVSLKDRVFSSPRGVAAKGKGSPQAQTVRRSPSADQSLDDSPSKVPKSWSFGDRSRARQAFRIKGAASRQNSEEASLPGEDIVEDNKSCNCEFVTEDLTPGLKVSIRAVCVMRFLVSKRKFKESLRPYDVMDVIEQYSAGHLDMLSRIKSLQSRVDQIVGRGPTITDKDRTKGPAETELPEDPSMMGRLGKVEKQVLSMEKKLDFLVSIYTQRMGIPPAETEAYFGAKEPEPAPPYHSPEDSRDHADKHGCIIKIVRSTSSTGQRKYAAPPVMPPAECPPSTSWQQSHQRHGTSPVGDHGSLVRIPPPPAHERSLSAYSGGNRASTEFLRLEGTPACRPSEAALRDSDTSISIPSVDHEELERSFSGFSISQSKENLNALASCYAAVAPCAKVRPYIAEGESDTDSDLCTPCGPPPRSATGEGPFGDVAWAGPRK
# KCNQ2 block = rat KCNQ2 potassium channel inhibitors, primary screen, cell-based, CHO-K1, FluxOR thallium flux, B-score; AID 2156, 2009; 20 min; stronger effect = lower value; B-score at 10 µM; 1.1% of 310,000 active;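 active = fluorescence ratio B-score at most minus 3 library SDs, with starting brightness B-score within 2 library SDs, cut at about -5.5 in these data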
# Hits are given with their value; – = inactive; · = not tested or not shown. This is a sample that favours compounds with a hit; in the whole collection about 1.6% have one here.
SMILES,KCNQ2 enhance,KCNQ2 block
O=c1c2cc(Cl)ccc2[nH]c(=S)n1Cc1cccs1,5.3,–
O=C(O)COc1ccc(=O)n(-c2ccccc2)n1,–,–
Cc1ccc(C(=O)O)cc1N1C(=O)c2cccc3c([N+](=O)[O-])ccc(c23)C1=O,·,–
CCN(CC)CCNC(=O)c1ccc(NC(=O)c2cn(-c3ccc(F)cc3)nc2-c2cccc(OC)c2)cc1,·,–
COc1ccc(C(CNC(=O)COc2cc(C)c(Cl)c(C)c2)N2CCCCC2)cc1 (configuration not stated),–,-5.99
Cc1cc(C)nc(NS(=O)(=O)c2ccc(NC(=O)CSc3nc(-c4ccccc4)c(C#N)c(=O)[nH]3)cc2)n1,–,–
Cc1ccc(CNC(=O)Cn2c(=O)c3sccc3n(Cc3ccc([N+](=O)[O-])cc3)c2=O)cc1,·,–
O=C(NC1CCCCC1)C(c1ccncc1)N(C(=O)c1csnn1)c1ccccc1F (configuration not stated),–,–
CC(=O)c1ccc(N(C(=O)Cc2c[nH]c3ccccc23)C(C(=O)NC2CCCCC2)c2cccs2)cc1 (configuration not stated),·,–
CC(=O)c1ccc(OCCCC(=O)N(CCC2=CCCCC2)c2c(N)n(Cc3ccccc3)c(=O)[nH]c2=O)cc1,·,–
O=C(NC1CCCC1)c1cc2nc(-c3ccccc3)cc(-c3ccccc3)n2n1,·,–
CCCCNc1nc2ccccc2nc1Cl,–,–
COc1cc(CN(C)CC2CCCN(CCc3ccc(F)cc3)C2)c(Cl)cc1O (configuration not stated),–,–
CCN1C(=NCCc2ccccn2)N[C@@H](c2cccc(F)c2)C(C(=O)OC)=C1C,–,–
CCOc1ccc(NC(=O)CN(C)C(=O)C2CC(=O)N(CCc3ccccc3)C2)cc1OCC (configuration not stated),·,–
O=C(COC(=O)[C@@H]1CC(O)CN1S(=O)(=O)c1ccc2c(c1)OCCO2)NCc1ccc(F)cc1 (some centres not stated),–,–
COc1ccccc1N1CCN(S(=O)(=O)c2ccc(NC(C)=O)cc2)CC1,·,–
Cc1ccc(C)c(S(=O)(=O)Nc2ccccc2C(=O)Nc2ccccc2N2CCOCC2)c1,–,-5.98
CCC(c1nnc(SCc2nc3ccccc3s2)n1Cc1ccccc1)N(C)C (configuration not stated),–,-6.3
COc1ccc(CN2CCN(Cc3cc4ccccc4o3)CC2CCO)c(F)c1 (configuration not stated),·,–
Cc1cc(C)c2sc(N(CCCN(C)C)C(=O)c3ccc(S(=O)(=O)N4CCCc5ccccc54)cc3)nc2c1,–,-7.67
N#C/C(=C\c1cc(Br)ccc1F)C(=O)NC1CC1,–,-6.1
COc1ccc(NC(=O)Nc2nc(C)cc(C)n2)c(OC)c1,–,–
CCCCn1c(N)c(N(CCC(C)C)C(=O)c2ccc(C)c(S(=O)(=O)N3CCOCC3)c2)c(=O)[nH]c1=O,·,–
Cc1ccc(-c2nc3c4ccccc4ccn3c2CN2CCCCC2)cc1,·,–
SMILES,KCNQ2 enhance,KCNQ2 block
CC(C)C1CCN(C(=O)C2CCC(=O)N(CCc3ccc(Cl)cc3)C2)CC1 (configuration not stated),·,–
COc1cc(OC)cc(C(=O)Nc2nc(CC(=O)NCc3ccccc3OC)cs2)c1,–,-6.58
COc1ccccc1OCC(=O)NCCSCc1ccc(Cl)cc1,–,-5.6
Cc1cc(C)n(C(C[N+](=O)[O-])c2ccc(Cl)cc2)n1 (configuration not stated),–,-10
Cc1cccnc1NC(=O)CCc1nnc2ccc(N3CCC4(CC3)OCCO4)nn12,–,–
COc1ccccc1/C=C/CN1CCCC(CO)(Cc2cccc(Cl)c2)C1 (configuration not stated),·,–
O=C(COc1ccc(Br)cc1Cl)NC1CCCCC1,–,–
Cc1ccc(NC(=O)C2C3CCC(O3)C2C(=O)O)cc1Cl (configuration not stated),·,–
O=C(O)c1cccc(Nc2ccncc2[N+](=O)[O-])c1,·,–
Cc1noc(C)c1COc1ccc(C(=O)N2CCN(c3ccccn3)CC2)cc1,–,–
COc1ccc2c(c1)[nH]c1c(N3CCN(Cc4ccc5c(c4)OCO5)CC3)ncnc12,–,-8.1
CCOc1cc(C)c(C(C)C)cc1S(=O)(=O)n1cnc(C)c1,8.7,–
CCOc1c(C)cnc2c1c(=O)n(Cc1ccc(Cl)cc1)c(=O)n2C,–,-5.9
O=C(NC1CCN(C(=O)Nc2ccc(F)cc2)CC1)c1ccccc1F,·,–
COc1ccc(-c2cc(C(=O)N3CCN(C(c4ccccc4)c4ccccc4)CC3)no2)cc1,·,–
O=C(COc1cccc2cccnc12)N/N=C/c1cccn1-c1ccc(F)cc1,–,-7.19
COc1ccc(/C(N)=N/OC(=O)Cc2cccs2)cc1,–,-7.01
O=c1c2cc(Cl)ccc2[nH]c(=S)n1Cc1ccco1,·,–
CCCn1c(N)c(C(=O)CN2CCc3ccccc3C2)c(=O)n(C)c1=O,·,–
CCOc1ccccc1CNCc1ccc(C(=O)O)cc1,·,–
Nc1cc(C(=O)N2CCN(c3ccc([N+](=O)[O-])cc3)CC2)ccc1N1CC2CC(C1)c1cccc(=O)n1C2 (configuration not stated),·,–
CCC(C(=O)NC1CCCCC1)N(Cc1cccs1)C(=O)CCC(=O)Nc1cc(C)on1 (configuration not stated),–,–
O=C(C1=C[C@H](c2ccc(C(F)(F)F)cc2)C[C@H](OCCCCO)O1)N1CCN(Cc2ccc3c(c2)OCO3)CC1,·,–
CCc1nc(-n2[nH]c(=O)c3ccccc3c2=O)c2c3c(sc2n1)CCCC3,·,–
O=C(Nc1ccccc1C(=O)NC(Cc1ccccc1)C(=O)NC1CCCCC1)c1ccccc1 (configuration not stated),–,-7.2
SMILES,KCNQ2 enhance,KCNQ2 block
COc1ccc(CN(C(=O)c2ccco2)c2ccccc2)cc1,–,–
CCN(CC)CC#CCC(O)(c1ccccc1)c1ccccc1,·,–
C#C[C@]1(O)CC[C@H]2[C@@H]3[C@H](C)CC4=C(CCC(=O)C4)[C@H]3CC[C@@]21C,·,–
CC(C)OC(=O)c1c(NC(=O)c2ccco2)sc2c1CCCCC2,–,-6.32
Nc1ncnc2c1cnn2-c1ccccc1,–,–
COc1ccc(NC(=O)c2cc(-c3ccc(OC)c(OC)c3)nc3ccccc23)c(OC)c1,–,-5.9
CCN(CC)CCN1C(=O)C2C(C(=O)Nc3cc(C)cc(C)c3)C3C=CC2(O3)C1C(=O)NC1CCCCC1 (configuration not stated),–,–
Cc1c(Cl)c([N+](=O)[O-])nn1CCCC(=O)NC1CCCCC1,–,–
COc1cccc(CNC(=O)COC(=O)CCCNC(=O)c2ccc(Cl)cc2)c1,·,–
CCCCOC(=O)n1c(=S)oc2cc(Cl)ccc21,–,–
CN(Cc1ccccc1)C(=O)c1ccco1,–,–
CCOC(=O)c1ccc(NC(=O)COc2ccccc2CNCCc2ccccc2)cc1,–,-6.8
COc1ccc(C(=O)Nc2ccccc2N2CCN(C(=O)c3ccccc3)CC2)cc1Br,–,-7.2
CCCCS(=O)(=O)/C=C\C=C/S(=O)(=O)CCCC,6.71,–
Cc1ccc(-c2cn(S(=O)(=O)c3cccc4nsnc34)nc2N)cc1,–,–
C/C(Cl)=C\Cn1c(O)c(N=NC(N)=S)c2cc(Br)ccc21,9.2,–
O=C(Nc1c2c(nn1-c1ccc(F)cc1)CS(=O)C2)c1ccc(Br)o1 (configuration not stated),–,–
O=C(CN(c1cccc(Cl)c1)S(=O)(=O)c1ccc(Cl)cc1)N1CCc2ccccc2C1,–,-6.54
CC1CCN(CC(=O)N2c3ccccc3CC2C)CC1 (configuration not stated),–,–
CN(C)c1ccc(/C=c2/sc3n(c2=O)NC2(c4ccccc4)N(C)C(=O)N(C)C2(c2ccccc2)N=3)cc1 (configuration not stated),–,–
C=CCNCCOCCOc1ccc(Cl)cc1C(C)(C)C,·,–
COc1ccc(Br)cc1/C=C/C(=O)NC(=S)Nc1ccc(CN2CCOCC2)cc1,–,-6.33
